This note sets out measurements from PubChem BioAssay (EPA / NIEHS).

Inconclusive results are not listed. The source made the active and inactive calls. The calls were made as follows: active = hit-call score of the fitted dose curve at least 0.9, where 1 is the maximum; inconclusive = response in the unintended direction; inactive = score below 0.9.

The target in one experiment is Nucleoli Translocation, AR (gene 367) (UniProt P10275). The experiment is described as follows: UPITT_HCI_U2OS_AR_TIF2_Nucleoli_Antagonist: University of Pittsburgh U2OS Androgen Receptor-Transcriptional Intermediary Factor 2 (AR-TIF2) Antagonism High Content Imaging Assay for Nucleoli Translocation (AID 2283997). Put shortly: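 Compounds are added at 20 uM final concentration in 0.2% DMSO to U2OS cells carrying AR-RFP and TIF2-GFP fusions. Nucleolar AR-RFP fluorescence is then quantified by automated imaging. Antagonism is fitted positively against DHT baseline.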
Chain of Nucleoli Translocation, AR (gene 367) (P10275 whole entry, looked up, the tested form may be a part): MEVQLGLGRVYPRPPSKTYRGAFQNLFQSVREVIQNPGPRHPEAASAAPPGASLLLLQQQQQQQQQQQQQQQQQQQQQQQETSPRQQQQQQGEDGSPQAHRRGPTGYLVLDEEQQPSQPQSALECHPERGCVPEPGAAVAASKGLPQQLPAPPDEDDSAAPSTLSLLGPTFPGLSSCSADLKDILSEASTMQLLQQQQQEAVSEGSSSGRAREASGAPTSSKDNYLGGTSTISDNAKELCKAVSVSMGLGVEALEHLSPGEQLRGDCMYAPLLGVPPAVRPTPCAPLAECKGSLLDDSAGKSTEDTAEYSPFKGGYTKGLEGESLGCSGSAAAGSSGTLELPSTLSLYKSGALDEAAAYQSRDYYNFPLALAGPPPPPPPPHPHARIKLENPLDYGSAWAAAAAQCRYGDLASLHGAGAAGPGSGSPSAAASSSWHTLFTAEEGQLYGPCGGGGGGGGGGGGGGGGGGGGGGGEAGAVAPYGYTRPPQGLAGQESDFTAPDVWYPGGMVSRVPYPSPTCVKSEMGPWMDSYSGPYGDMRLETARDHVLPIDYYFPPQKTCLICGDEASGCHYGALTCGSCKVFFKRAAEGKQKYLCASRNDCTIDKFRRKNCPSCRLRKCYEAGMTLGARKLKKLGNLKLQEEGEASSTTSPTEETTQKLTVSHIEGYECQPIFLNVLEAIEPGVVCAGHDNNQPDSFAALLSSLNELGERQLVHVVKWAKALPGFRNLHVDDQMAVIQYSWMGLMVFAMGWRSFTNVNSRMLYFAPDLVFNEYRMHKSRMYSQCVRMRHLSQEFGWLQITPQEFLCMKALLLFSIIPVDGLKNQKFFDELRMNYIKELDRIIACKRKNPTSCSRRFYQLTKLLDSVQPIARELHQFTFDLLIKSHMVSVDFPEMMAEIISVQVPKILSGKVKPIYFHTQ
Usually AC50 stands for the concentration at which the activity in the assay is half-maximal. As for `O=C1c2ccccc2C(=O)C1C(=O)C(c1ccccc1)c1ccc(Cl)cc1` (configuration not stated), the AC50 was 50 µM (active).

In the case of `N#CCC#N`, the molecule was called inactive.

Take `COCCl`: the result was inactive.

Consider `CC(C)N(C(=O)CCl)c1ccccc1`, for which the AC50 is 16 µM (active).

For the molecule `CCOP(=S)(OCC)OP(=S)(OCC)OCC`, the AC50 is 72.1 µM (active).

For `O=C(NC(=O)c1c(F)cccc1F)Nc1cc(Cl)c(OC(F)(F)C(F)C(F)(F)F)cc1Cl` (configuration not stated), the molecule was classed as inactive.

Consider `OC(Cc1ccccc1Cl)(Cn1[nH]cnc1=S)C1(Cl)CC1` (configuration not stated), for which the result was inactive.

Regarding `C=CC(Cl)CCl` (configuration not stated), the call was inactive.

Regarding `CC(=Cc1ccccc1)[N+](=O)[O-]`, the AC50 was 0.585 µM (active).

With `O=C(CCl)Nc1ccccc1`, the AC50 was 29 µM (active).

As to `CNC(=O)O/N=C/C(C)(C)S(C)(=O)=O`, the call was inactive.

As for `O=C(N[C@H]1CN2CCC1CC2)c1ccc2c(c1)OCCO2`, the call was inactive.

In the case of `O=[N+]([O-])c1ccc(Cl)c([N+](=O)[O-])c1`, the AC50 is 1.9 µM (active).

On to `O=S1(=O)OC(c2cc(Br)c(O)c(Br)c2)(c2cc(Br)c(O)c(Br)c2)c2ccccc21`, for which the molecule was classed as inactive.

On to `O=S1OC[C@@H]2[C@H](CO1)[C@]1(Cl)C(Cl)=C(Cl)[C@@]2(Cl)C1(Cl)Cl` (some centres not stated), for which the AC50 was 32.2 µM (active).

For the molecule `O=C(O)COc1cc(Cl)c(Cl)cc1Cl`, the result was inactive.

Another experiment shares this target. The experiment is described as follows: UPITT_HCI_U2OS_AR_TIF2_Nucleoli_Agonist: University of Pittsburgh U2OS Androgen Receptor-Transcriptional Intermediary Factor 2 (AR-TIF2) Agonism High Content Imaging Assay for Nucleoli Translocation (AID 2283998). Put shortly:
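Red-tagged human androgen receptor co-expressed with GFP-tagged TIF2 serves as the binding reporter. Primary testing used 20 uM final (0.2% DMSO); follow-up dose response covered 0.195 to 50 uM final (0.5% DMSO).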
`O=C1c2ccccc2C(=O)C1C(=O)C(c1ccccc1)c1ccc(Cl)cc1` (configuration not stated): the molecule was called inactive.

In the case of `COCCl`, the outcome was inactive.

As for `CC(C)N(C(=O)CCl)c1ccccc1`, the molecule was called inactive.

On to `Cc1cc(Cl)ccc1OCCCC(=O)O`, for which the outcome was inactive.

As for `CCOP(=S)(OCC)OP(=S)(OCC)OCC`, the molecule was called inactive.

In the case of `O=C(NC(=O)c1c(F)cccc1F)Nc1cc(Cl)c(OC(F)(F)C(F)C(F)(F)F)cc1Cl` (configuration not stated), the result was inactive.

As for `OC(Cc1ccccc1Cl)(Cn1[nH]cnc1=S)C1(Cl)CC1` (configuration not stated), the result was inactive.

As to `CC(=Cc1ccccc1)[N+](=O)[O-]`, the outcome was inactive.

For `O=C(CCl)Nc1ccccc1`, the call was inactive.

On to `CNC(=O)O/N=C/C(C)(C)S(C)(=O)=O`, for which the molecule was called inactive.

As for `O=C(N[C@H]1CN2CCC1CC2)c1ccc2c(c1)OCCO2`, the result was inactive.

As for `O=[N+]([O-])c1ccc(Cl)c([N+](=O)[O-])c1`, the AC50 was 3.34 µM (active).

A further experiment deals with Ratio of Nucleoli Translocation and Cytoplasm, AR (gene 367) (UniProt P10275). The experiment is described as follows: UPITT_HCI_U2OS_AR_TIF2_Nucleoli_Cytoplasm_Ratio_Antagonist: University of Pittsburgh U2OS Androgen Receptor-Transcriptional Intermediary Factor 2 (AR-TIF2) Antagonism High Content Imaging Assay for Ratio of Nucleoli Translocation and Cytoplasm (AID 2283999).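 Also: antagonists lower the DHT-driven ratio of nucleolar to cytoplasmic red signal.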 Put shortly: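 High-content imaging of red fluorescence ratio, nucleoli versus cytoplasm, in U2OS expressing AR-RFP and TIF2-GFP, fitted relative to DHT. Compounds tested once at 20 uM final, then 0.195 to 50 uM final in serial dilution.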
Chain of Ratio of Nucleoli Translocation and Cytoplasm, AR (gene 367) (P10275 whole entry, looked up): as the sequence (P10275 whole entry, looked up, the tested form may be a part) above
In the case of `O=C1c2ccccc2C(=O)C1C(=O)C(c1ccccc1)c1ccc(Cl)cc1` (configuration not stated), the outcome was inactive.

As for `N#CCC#N`, the result was inactive.

As for `COCCl`, the result was inactive.

Regarding `CC(C)N(C(=O)CCl)c1ccccc1`, the AC50 was 11.4 µM (active).

Turning to `CCOP(=S)(OCC)OP(=S)(OCC)OCC`, the result was inactive.

For `O=C(NC(=O)c1c(F)cccc1F)Nc1cc(Cl)c(OC(F)(F)C(F)C(F)(F)F)cc1Cl` (configuration not stated), the outcome was inactive.

Take `OC(Cc1ccccc1Cl)(Cn1[nH]cnc1=S)C1(Cl)CC1` (configuration not stated): the outcome was inactive.

As to `C=CC(Cl)CCl` (configuration not stated), the outcome was inactive.

`CC(=Cc1ccccc1)[N+](=O)[O-]`: the AC50 is 0.845 µM (active).

With `O=C(CCl)Nc1ccccc1`, the AC50 was 26.3 µM (active).

`CNC(=O)O/N=C/C(C)(C)S(C)(=O)=O`: the result was inactive.

In the case of `O=[N+]([O-])c1ccc(Cl)c([N+](=O)[O-])c1`, the AC50 was 2.39 µM (active).

Consider `O=S1(=O)OC(c2cc(Br)c(O)c(Br)c2)(c2cc(Br)c(O)c(Br)c2)c2ccccc21`, for which the result was inactive.

On to `O=S1OC[C@@H]2[C@H](CO1)[C@]1(Cl)C(Cl)=C(Cl)[C@@]2(Cl)C1(Cl)Cl` (some centres not stated), for which the outcome was inactive.
